Results from PubChem BioAssay (NCATS).
Inconclusive results are not listed. Calls of active or inactive are those of the source. The call rests on the fitted dose curve; in most records, active means well fitted inhibition curve with a large enough effect; inconclusive means small, poorly fitted or top-dose-only effect; inactive means flat fitted curve, though single readings scatter.

How the values were obtained:
Assay in all cases: qHTS profiling for inhibitors of Plasmodium falciparum proliferation (AID 504749); further: nearly all actives have a fitted effect of over 60% in size
Conditions in all cases: P. falciparum in erythrocytes, SYBR Green DNA, 72 h; series mostly up to 28.7 µM
ATS95 = tested on: ATS95
Outline: (§1)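 Quantitative HTS: compounds pinned into medium, infected erythrocytes added (0.3% parasitemia, 2.5% hematocrit), 72 h culture at 37 C under 5% CO2. Saponin/Triton lysis with SYBR Green I, overnight RT, then fluorescence read.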

C2A = tested on: C2A
Outline: as §1

CP211 = tested on: CP211
Outline: as §1

CP217 = tested on: CP217
Outline: as §1

CP250 = tested on: CP250
Outline: as §1

CP252 = tested on: CP252
Outline: as §1

CP256 = tested on: CP256
Outline: as §1

CP262 = tested on: CP262
Outline: as §1

CP269 = tested on: CP269
Outline: as §1

CP325 = tested on: CP325
Outline: as §1

CP329 = tested on: CP329
Outline: as §1

DIV17 = tested on: DIV17
Outline: as §1

ECU = tested on: ECU
Outline: as §1

FAB9 = tested on: FAB9
Outline: as §1

N140 = tested on: N140
Outline: as §1

P93_24 = tested on: P93_24
Outline: as §1

PAD = tested on: PAD
Outline: as §1

PC15 = tested on: PC15
Outline: as §1

PC26 = tested on: PC26
Outline: as §1

SC27B = tested on: SC27B
Outline: as §1

Measured: Potency

N[C@@H](Cc1ccccc1)C(=O)O
inactive: all assays above

COc1cccc2c1C(=O)c1c(O)c3c(c(O)c1C2=O)C[C@](O)(C(=O)CO)C[C@@H]3O[C@H]1C[C@H](N)[C@@H](O)[C@H](C)O1
inactive: all assays above

CC1(C)[C@@H]2CC[C@]1(C)[C@@H](OC(=O)CSC#N)C2
inactive: all assays above
